HCMV inh: inhibitors of human cytomegalovirus. HFF cells, HCMV-luciferase reporter, 72 h; active compounds read low. activity change, negative = inhibition, % at 57.5 µM. 410,000 compounds, 4.5% hits. AID 1259415; in the data active = activity change below about -60%; inconclusive = no clear call, values can overlap the other calls; inactive = above about -39%
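After 16 h attachment at 37C, HFF cells received test compound and HCMV-luciferase (1 PFU/cell); reporter luminescence read 72 h later, data normalized against buffer-only and known inhibitor Salinomycin.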
Pf growth 48h: inhibits P. falciparum growth in the first generation, 48 h; P. falciparum luciferase growth in erythrocytes, 48 h; Potency, µM (titrated, usually from 28.7 µM), usual class: inhibitors; 310,000 compounds, 5.9% hits; AID 504832
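Firefly luciferase activity from engineered P. falciparum reports growth; inhibitors lower the luminescent signal. Cultures contained 2% hematocrit erythrocytes at 0.1% final parasitemia.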
Pf growth 96h: P. falciparum growth inhibition at 96 hours; P. falciparum luciferase reporter growth, 96 h; Potency, µM (titrated, usually from 28.7 µM), hits mostly inhibitors; 320,000 compounds, 6.9% hits; AID 504834
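96 h incubation, 37 C, 5% CO2, of luciferase-reporter P. falciparum-infected RBCs (2% hematocrit, 0.05% parasitemia final) with test compounds; endpoint luminescence.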
Shiga toxin inh: inhibitors of Shiga toxin in Vero cells. Vero cells, Shiga toxin protein synthesis inhibition reporter. inhibition, % at 38.7 µM. 290,000 compounds, 9.2% hits. AID 2315; in the data active = inhibition mostly above about 28%, no sharp cut-off; inactive = mostly below about 43%
HCV inhibitor: inhibitors of hepatitis C virus infection; Huh7.5.1 HCVcc-Cre infection, luciferase reporter, 44 h; Potency, µM (highest dose often 41.8 µM), hits mostly inhibitors; 340,000 compounds, 3.4% hits; AID 651820
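Whole-lifecycle infectious HCVcc-Cre system; cells 1,000/well, compound then virus (~0.5 moi) added 4 h after plating, 44 h culture. Luciferase read 15 sec following 15 min substrate incubation, room temp.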
CHX counter: counter-screen hit for Shiga toxin inhibitors, cycloheximide. cell reporter, cycloheximide protein synthesis inhibition counterscreen. max response, %. 300,000 compounds, 12% hits. AID 2314; in the data active = max response mostly above about 13%, no sharp cut-off; inactive = mostly below about 14%; note: read at 38.3 µM for the half of the compounds with a filed dose
Of the large screens only hits and unclear results are named; the others gave an inactive call. Shown are actives, neighbours in structure and some others; about 21% of the full set was active somewhere. Unless noted, calls come from the whole dose curve; as a rule, active = well fitted inhibition curve with a large enough effect; inconclusive = small, poorly fitted or top-dose-only effect, or another doubt; inactive = no such curve, though single readings can be large or run the other way.

CCOc1ccc(OCC)c(NC(=O)CN2CCN(CC)CC2)c1	none
Cc1cccc(N2CCN(C(=O)CCC(=O)N3CC(C)Oc4ccc(C)cc43)CC2C)c1 (stereo unspecified)	Pf growth 48h 13µM, HCV inhibitor inconclusive
COc1ccc(C2N(C(C)=O)CCCN2S(=O)(=O)c2ccc(C)cc2)cc1 (stereo unspecified)	HCMV inh -62, Pf growth 48h inconclusive
O=C(Cc1ccc(Cl)cc1)c1ccc(O)cc1	Shiga toxin inh 110, CHX counter 48
O=C(NCC1CCOCC1)c1ccc(OC2CCN(Cc3ccccn3)CC2)cc1	none
S=C(NCCCCc1ccccc1)NCc1ccccc1	Pf growth 96h inconclusive, HCV inhibitor inconclusive
O=C(c1cccn2c(=O)c3cc(Cl)ccc3nc12)N1CCOCC1	Pf growth 48h 13.1µM, Pf growth 96h 10.4µM
CC(=O)N(C)c1ccc(NC(=O)Nc2ccccc2C)cc1	Shiga toxin inh 81.5, CHX counter 39.1
COc1ccccc1CC(=O)Nc1cc(C)ccn1	Pf growth 96h inconclusive, Shiga toxin inh 103, CHX counter 45
CC(C)(C)NC(=O)CN(CC1CCCO1)C(=O)CNS(=O)(=O)c1ccc(F)cc1 (stereo unspecified)	none
O=[N+]([O-])c1cc(S(=O)(=O)NCCN2CCOCC2)ccc1Cl	HCV inhibitor inconclusive
O=C(CN1c2cccc3cccc(c23)S1(=O)=O)N1CCCCC1	none (no result: Pf growth 48h, Pf growth 96h, Shiga toxin inh, CHX counter)
CCc1nc(N2CCN(C(=O)c3ccccc3)CC2)c2c3c(sc2n1)CCCC3	Pf growth 48h inconclusive, HCV inhibitor inconclusive
COc1ccc(Cl)cc1NC(=O)CSc1nnc(CNC(=O)c2cccs2)o1	Pf growth 96h inconclusive
CC(C)Cc1nn2c(=O)cc(COC(=O)c3ccc(NC(=O)CCc4ccccc4)cc3)nc2s1	none (no result: Pf growth 48h, Pf growth 96h, Shiga toxin inh, HCV inhibitor, CHX counter)
CCOc1ccc(NCc2nc3ccccc3n2CCOc2ccc(C)cc2)cc1	none (no result: Pf growth 48h, Pf growth 96h, Shiga toxin inh, HCV inhibitor, CHX counter)
COc1cccc(C(=O)Nc2nnc(S(=O)(=O)N3CCCC3)s2)c1	none
CC(C)c1cccc(C(C)C)c1NC1=NS(=O)(=O)c2ccccc21	none (no result: Pf growth 48h, Pf growth 96h, Shiga toxin inh, HCV inhibitor, CHX counter)
CCN(CC)S(=O)(=O)c1ccc(N2CCOCC2)c(NS(=O)(=O)c2ccc(C(C)C)cc2)c1	Pf growth 48h 2.9µM, Pf growth 96h 1.5µM
COc1ccc(-c2cc(C(=O)N(C)CCc3ccc(OC)c(OC)c3)c3ccccc3n2)cc1	HCV inhibitor inconclusive
CC(C)(C)NS(=O)(=O)c1ccc(CCC(=O)Nc2cc(Cl)ccc2Oc2ccccc2)cc1	Pf growth 48h 4.1µM, HCV inhibitor 8.9µM (no result: Pf growth 96h)
O=C(CSc1cccc2cccnc12)Nc1cc(C(=O)O)cc(C(=O)O)c1	Pf growth 96h inconclusive, HCV inhibitor 11.2µM
CCOc1ccc(NCc2nc3ccccc3n2CCOc2ccccc2)cc1	Pf growth 96h 6.6µM, Shiga toxin inh 61, HCV inhibitor inconclusive, CHX counter 38
O=C1c2ccccc2C(=O)N1OCCCN1C(=O)c2ccccc2S1(=O)=O	none (no result: Pf growth 48h, Pf growth 96h, Shiga toxin inh, CHX counter)
COc1ccc(CN(C)C(=O)c2cc(-c3ccccc3)nc3ccc(C)cc23)c(OC)c1OC	Pf growth 48h 8.28µM, Pf growth 96h inconclusive, HCV inhibitor 10µM, CHX counter 16.8 (no result: HCMV inh)
COc1ccc(N(CC(=O)NCCSCc2ccco2)S(=O)(=O)c2ccccc2)cc1Cl	Pf growth 48h 11.7µM, Pf growth 96h inconclusive, HCV inhibitor inconclusive
CSc1nnc(C(C)(C)C)c(=O)n1/N=C/c1ccc(Cl)cc1	Pf growth 48h inconclusive, Pf growth 96h inconclusive
C/C(=N/N1CCN(c2ccccn2)CC1)c1cccc([N+](=O)[O-])c1	HCMV inh inconclusive, CHX counter 15
O=C(NNC(=O)c1cccs1)c1cccc(F)c1	Pf growth 96h inconclusive
CSCC[C@H](NC(=O)C1CCN(S(=O)(=O)c2ccc(C)cc2)CC1)C(=O)NC1CCS(=O)(=O)C1 (stereo partly specified)	Pf growth 96h inconclusive
CCc1ccc(-c2nc(CSCC(=O)NCc3ccc(C)cc3)c(C)o2)cc1	none (no result: Pf growth 48h, Pf growth 96h, Shiga toxin inh, HCV inhibitor, CHX counter)
CC(=O)N1CCSc2ccc(S(=O)(=O)Nc3ccccc3C)cc21	Pf growth 48h inconclusive, Pf growth 96h inconclusive, HCV inhibitor 11µM
CC(C)=CCc1c(O)ccc(C(=O)Cc2ccccc2)c1O	HCMV inh inconclusive, Pf growth 48h inconclusive, Pf growth 96h inconclusive
O=C(NC(=S)NNC(=O)c1cccs1)c1ccccc1	Pf growth 96h inconclusive, CHX counter 11
O=C(COC(=O)c1ccc(F)cc1F)NC1CC1	none
COc1ccc(CC(=O)NC(C)c2nnc(SCC(=O)c3ccc(Br)cc3)n2C)cc1 (stereo unspecified)	Pf growth 96h inconclusive (no result: Pf growth 48h, HCV inhibitor)
O=c1cc(-c2ccco2)oc2ccccc12	HCV inhibitor inconclusive (no result: Pf growth 48h, Pf growth 96h, Shiga toxin inh, CHX counter)
N#Cc1ccc(OCC(O)CN2CCN(CC(O)COc3ccc(C#N)cc3)CC2)cc1 (stereo unspecified)	Pf growth 96h inconclusive
COc1ccc(OC)c2[nH]c(=O)c(CCNC(=O)c3cccs3)cc12	HCMV inh inconclusive, Pf growth 48h inconclusive, HCV inhibitor inconclusive
COc1nc(N(C)S(=O)(=O)c2ccc(C)cc2)nc(C)c1Cl	HCMV inh -61, HCV inhibitor inconclusive
CN(Cc1ccccc1)C(=O)COC(=O)CNS(=O)(=O)c1ccc2ccccc2c1	none (no result: Shiga toxin inh, CHX counter)
COc1ccc(Cl)cc1NC(=O)CSC1=Nc2ccccc2C2=NC(CCC(=O)NCc3ccc(F)cc3)C(=O)N12 (stereo unspecified)	none (no result: Pf growth 48h, Pf growth 96h, Shiga toxin inh, HCV inhibitor, CHX counter)
Cc1ccc2[nH]c(=O)c(C3C(C#N)=C(N)Oc4c3ccc3cccnc43)cc2c1 (stereo unspecified)	HCMV inh -92, Pf growth 48h inconclusive, HCV inhibitor 10µM (no result: Pf growth 96h)
COc1ccc(C(=O)NCCS(=O)(=O)NC(C)c2ccccc2)cc1 (stereo unspecified)	Pf growth 96h inconclusive (no result: Shiga toxin inh, CHX counter)
COc1ccc(/C=N/NC(=O)c2cc(C(C)(C)C)[nH]n2)cc1COc1ccc(F)cc1F	Pf growth 48h inconclusive, Pf growth 96h 13µM, HCV inhibitor inconclusive
Cc1cc(O)ccc1C1(c2ccc(O)cc2C)OC(=O)c2ccccc21	HCMV inh -95.9
CCOc1cc(CNC2CCCC2)c(Cl)cc1OCC(=O)Nc1ccccc1	Pf growth 48h 10.4µM, HCV inhibitor inconclusive
Cc1ccc(-c2nc(CSCC(=O)N3CCN(c4ccccn4)CC3)c(C)o2)cc1	HCMV inh inconclusive, Pf growth 96h 10µM, HCV inhibitor inconclusive (no result: Pf growth 48h)
O=C(NC1CCCCCC1)c1c2c(nc3ccccc13)CCN(Cc1ccccc1)C2	HCV inhibitor inconclusive
c1csc(-c2ncc3ccccn23)c1	Pf growth 96h inconclusive, Shiga toxin inh 68, HCV inhibitor inconclusive, CHX counter 40
CC(=O)Nc1nc(C)cs1	Pf growth 48h inconclusive
CCC(CC)NC(=O)c1cccc(Oc2ccccc2)c1	Shiga toxin inh 31, HCV inhibitor inconclusive
Cc1cc(C(=O)Oc2cccnc2)ccc1[N+](=O)[O-]	Pf growth 96h 3.7µM
Cc1cccc(OCC(=O)Nc2nnc(S(=O)(=O)N3CCCCC3)s2)c1	Pf growth 96h 7.4µM
O=C(NCc1ccccn1)C(=O)NCC1OCCCN1S(=O)(=O)c1cc(F)ccc1F (stereo unspecified)	none (no result: HCV inhibitor)

Assay outcomes as filed in PubChem.
